Assay results: PubChem BioAssay (NCI)
Values joined by “and” are separate entries in the source; they are usually repeats but may differ in a detail not shown here. Equal entries are not always repeated. This is part of a sample that, as a whole, favours compounds with a hit. Of some 83,000 tested, about 20% had one in any assay.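 Single-concentration screen, 48 h exposure, 96-well plates. Endpoint: percent growth. Below 10 = active.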 Active and inactive are the calls of the source.

Tests used:
Experiment in all cases: NCI-60 one-dose screen, 48 h (100 = growth as untreated, 0 = no growth, -100 = all killed)
Settings in all cases: 10 µM unless noted
T-47D breast = system: T-47D breast
BT-549 breast = system: BT-549 breast
MDA-MB-435 melanoma = system: MDA-MB-435 melanoma
SW-620 colon = system: SW-620 colon
MCF7 breast = system: MCF7 breast
HCT-116 colon = system: HCT-116 colon
HCC-2998 colon = system: HCC-2998 colon
KM12 colon = system: KM12 colon

SMILES | growth (T-47D breast) | growth (BT-549 breast) | growth (MDA-MB-435 melanoma) | growth (SW-620 colon) | growth (MCF7 breast) | growth (HCT-116 colon) | growth (HCC-2998 colon) | growth (KM12 colon)
Cn1c(SSc2ccc(-c3cccnc3)n2C)ccc1-c1cccnc1 | 83.3% (inactive) and 121% (inactive) | 107% (inactive) and 105% (inactive) | 92.8% (inactive) and 82% (inactive) | 62.8% (inactive) and 11.1% (inactive) | 76.4% (inactive) and 117% (inactive) | 82.3% (inactive) and 99.2% (inactive) | 112% (inactive) and 102% (inactive) | 98.5% (inactive) and 95.5% (inactive)
CC(=O)Nc1ccc(O)cc1 | 116% (inactive) and 103% (inactive) and 93.9% (inactive) | 94.3% (inactive) and 78.1% (inactive) and 101% (inactive) | 105% (inactive) and 109% (inactive) and 110% (inactive) | 106% (inactive) and 108% (inactive) and 103% (inactive) | 100% (inactive) and 68.3% (inactive) and 107% (inactive) | 100% (inactive) and 120% (inactive) and 104% (inactive) | 102% (inactive) and 68.4% (inactive) and 110% (inactive) | 99.4% (inactive) and 38.3% (inactive) and 107% (inactive)
CC(=O)NC(Cc1ccccc1)C(=O)Oc1ccc2ccccc2c1 (configuration not stated) | 99.3% (inactive) and 108% (inactive) | 110% (inactive) | 119% (inactive) and 107% (inactive) | 107% (inactive) and 96.7% (inactive) | 113% (inactive) and 97.8% (inactive) | 113% (inactive) and 114% (inactive) | 105% (inactive) and 97% (inactive) | 103% (inactive) and 94.8% (inactive)
S=C(S)N1CCCC1 | 98.4% (inactive) and 89% (inactive) | 91% (inactive) and 114% (inactive) | 109% (inactive) and 90.9% (inactive) | 96.2% (inactive) and 84.8% (inactive) | 72.9% (inactive) and 61.8% (inactive) | 89.7% (inactive) and 86.2% (inactive) | 113% (inactive) and 94.9% (inactive) | 90.4% (inactive) and 93.9% (inactive)
OCCN1CCN(CCO)CC1 | 89.8% (inactive) and 86% (inactive) and 118% (inactive) | 110% (inactive) and 89.5% (inactive) and 102% (inactive) | 113% (inactive) and 99.8% (inactive) and 115% (inactive) | 99.5% (inactive) and 103% (inactive) | 95.5% (inactive) and 95.1% (inactive) and 107% (inactive) | 104% (inactive) and 87.9% (inactive) and 98.8% (inactive) | 102% (inactive) and 95.7% (inactive) and 107% (inactive) | 108% (inactive) and 96.8% (inactive) and 109% (inactive)
CC(=O)c1ccc2c(c1)N(CCCN1CCN(CCO)CC1)c1ccccc1S2 | 160% (inactive) and 37.8% (inactive) | 88.1% (inactive) and 44.6% (inactive) | 84.1% (inactive) and -67% (active) | 95% (inactive) and -52.1% (active) | 79.2% (inactive) and -31.2% (active) | 83.9% (inactive) and -11.8% (active) | 102% (inactive) and -55.5% (active) | 105% (inactive) and 2.29% (active)
Cc1ccc(S(=O)(=O)Nc2nc3ccccc3nc2Nc2ccc3nsnc3c2)cc1 | 33.6% (inactive) and 62.8% (inactive) | 37% (inactive) and 51.5% (inactive) | 36.3% (inactive) and 66.4% (inactive) | 77.5% (inactive) and 61% (inactive) | 50.9% (inactive) and 50.5% (inactive) | 38.4% (inactive) and 42.2% (inactive) | 42.1% (inactive) | 48.7% (inactive) and 44.1% (inactive)
CCN(CC)CCCC(C)N(Cc1ccccc1)CC(O)c1ccc(Cl)cc1 (configuration not stated) | 94.5% (inactive) and 91.3% (inactive) | 110% (inactive) and 102% (inactive) | 116% (inactive) and 107% (inactive) | 98.8% (inactive) and 113% (inactive) | 105% (inactive) and 99.3% (inactive) | 102% (inactive) and 100% (inactive) | 101% (inactive) | 103% (inactive) and 101% (inactive)
COc1cc2c(c(OC)c1OC)-c1ccc(OC)c(=O)cc1[C@@H](NC(C)=O)CC2 | 69.8% (inactive) and 49.2% (inactive) and 70.5% (inactive) | 4.27% (active) and -10% (active) and -7.06% (active) | -49.9% (active) and -0.781% (active) and -50.8% (active) | 23.7% (inactive) and 18.3% (inactive) and 26.4% (inactive) | 15.1% (inactive) and 15.6% (inactive) and 11.7% (inactive) | 1.53% (active) and 0.462% (active) and 0.179% (active) | 3.25% (active) and 13.4% (inactive) and -59% (active) | -6.61% (active) and 2.96% (active) and -29.9% (active)
O=C1c2ccccc2C(=O)N1/N=C/c1ccc2c(c1)OCO2 | 99.9% (inactive) | 97.2% (inactive) | 114% (inactive) | 107% (inactive) | 91.3% (inactive) | 95% (inactive) | 116% (inactive) | 113% (inactive)
N#C/C(=C1C=C/C(=N/O)C(Br)=C/1)c1ccccc1 | 37.1% (inactive) | 36.2% (inactive) | -64.5% (active) | 12.7% (inactive) | 18.2% (inactive) | -14.7% (active) | 58.3% (inactive) | -32.6% (active)
COC(=O)/C=C/c1cc(O)c2c(c1)C(C(=O)OC)C(c1ccc(O)c(O)c1)O2 (configuration not stated) | 84.7% (inactive) and 84.1% (inactive) | -2.3% (active) and -1.89% (active) | -37.6% (active) and -26% (active) | 19.4% (inactive) and 29.6% (inactive) | 15.1% (inactive) and 13.7% (inactive) | 8.03% (active) and 7.89% (active) | 27.8% (inactive) and 29.9% (inactive) | 11.9% (inactive) and 11.7% (inactive)
CN(C)c1ccc(C(Cc2ccc3ccccc3n2)Cc2ccc3ccccc3n2)cc1 | 34.7% (inactive) and 74.4% (inactive) | -3.35% (active) and 93.1% (inactive) | 32.7% (inactive) and 87.1% (inactive) | 48.1% (inactive) and 79.3% (inactive) | 40.8% (inactive) and 68% (inactive) | 15.4% (inactive) and 51.6% (inactive) | 35% (inactive) and 91.1% (inactive) | 42.1% (inactive) and 81% (inactive)
O=[N+]([O-])c1ccccc1N(S(=O)(=O)c1ccccc1)S(=O)(=O)c1ccccc1 | 105% (inactive) and 92.7% (inactive) | 106% (inactive) | 100% (inactive) and 98.1% (inactive) | 102% (inactive) and 97.3% (inactive) | 127% (inactive) | 110% (inactive) and 91.4% (inactive) | 101% (inactive) and 106% (inactive) | 96.1% (inactive) and 92% (inactive)
CC1=NN(c2ccccc2)C(=O)C1C(=O)c1ccccc1 (configuration not stated) | 86.9% (inactive) | 103% (inactive) | 104% (inactive) | 101% (inactive) | 86% (inactive) | 98.3% (inactive) | 90.5% (inactive) | 93.2% (inactive)
CCCCCn1sc(=O)n(Cc2ccc(CNC(=O)C(C)c3ccc(CC(C)C)cc3)cc2)c1=O (configuration not stated) | 86.4% (inactive) and -44.8% (active) | 99.1% (inactive) and -82.4% (active) | 98.1% (inactive) and -61.5% (active) | 87.6% (inactive) and -73.1% (active) | 93.2% (inactive) and -43.1% (active) | 103% (inactive) and -82.6% (active) | 105% (inactive) and -64.3% (active) | 88.7% (inactive) and -14.3% (active)
Clc1nc(Oc2ccccc2)nc(-c2cn(-c3ccccc3)c3ccccc23)n1 | 89.8% (inactive) | 96.9% (inactive) | 38.2% (inactive) | 12.4% (inactive) | 88.5% (inactive) | 58.5% (inactive) | 74.4% (inactive) | 89.6% (inactive)
CC(C)Oc1ccc2cc(-c3nn(CC4CCNCC4)c4ncnc(N)c34)ccc2c1 | 77.8% (inactive) and -8.43% (active) | 73.2% (inactive) and -5.14% (active) | 92.1% (inactive) and -86.6% (active) | 91.7% (inactive) and 1.44% (active) | 83.6% (inactive) and 15.2% (inactive) | 50.4% (inactive) and 9.14% (active) | 77.7% (inactive) and -13.5% (active) | 86.4% (inactive) and 22.4% (inactive)
CNc1cc(-c2cccc(OC(F)(F)F)c2)nc2ccc(N3CCCC3)cc12 | -40.3% (active) and -55% (active) and -40.4% (active) | -81.3% (active) and 74.1% (inactive) and 76.4% (inactive) | 35.8% (inactive) and -86.4% (active) and -70.6% (active) | 5.95% (active) and -18.2% (active) and 0.371% (active) | 3.84% (active) and -19.7% (active) and 0.755% (active) | -76% (active) and -90.3% (active) and -76.6% (active) | 25.9% (inactive) and -53.7% (active) and -32.7% (active) | 12.5% (inactive) and -3.68% (active) and 1.48% (active)
